# According to the supplement of paper PMC10849652:
# Targets with a hit are over-represented here; the source holds about 7,900 in all. About 0.6% of all pairs of compound and target were hits. Unmarked numbers belong to inactive results.
# Experiments:
# Assay in all cases: log2 fold change, soluble protein after heating vs DMSO (PISA); higher = thermal stabilisation; K562 cells, 10 uM, 30 min; active = over 0.2 and 3.5 SD of the protein, either way, in both replicates (recomputed)
# [1] = compound: CS(=O)(=O)c1ccc(-c2cnc(N)c(C(=O)Nc3ccccc3)n2)cc1
# In short: (§1)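 K562 cells (2×10^6 cells/mL) were treated with 10 μM compound for 30 min, and aliquots were heated for 3 min over 48°C-58°C. Pooled aliquots were extracted in PBS with 0.5% NP-40 at 4°C, and the supernatant after 21,000xg for 90 min was measured by TMTpro 16plex LC-MS/MS with channel sums equalised. Reported thermal stability, relative to control samples and from duplicates, is a log2 fold change.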
# crizotinib = compound: C[C@@H](Oc1cc(-c2cnn(C3CCNCC3)c2)cnc1N)c1c(Cl)ccc(F)c1Cl [crizotinib]
# In short: as §1
# [2] = compound: C[C@@H]1COCCN1C2=NC(=NC(=C2)C3(CC3)S(=O)(=O)C)C4=C5C=CNC5=CC=C4
# In short: as §1
# [3] = compound: C[C@H](C1=CC=C(C=C1)C(=O)NC2=C3C=CNC3=NC=C2)N
# In short: as §1
# duvelisib = compound: C[C@H](Nc1ncnc2nc[nH]c12)c1cc2cccc(Cl)c2c(=O)n1-c1ccccc1 [duvelisib]
# In short: as §1
# gandotinib = compound: Cc1cc(Nc2cc(CN3CCOCC3)c3nc(C)c(Cc4ccc(Cl)cc4F)n3n2)n[nH]1 [gandotinib]
# In short: as §1
# tozasertib = compound: Cc1cc(Nc2cc(N3CCN(C)CC3)nc(Sc3ccc(NC(=O)C4CC4)cc3)n2)n[nH]1 [tozasertib]
# In short: as §1
# [4] = compound: Cc1cc(SCc2sc(-c3ccc(C(F)(F)F)cc3)nc2C)ccc1OCC(=O)O
# In short: as §1
# doramapimod = compound: Cc1ccc(-n2nc(C(C)(C)C)cc2NC(=O)Nc2ccc(OCCN3CCOCC3)c3ccccc23)cc1 [doramapimod]
# In short: as §1
# ispinesib = compound: Cc1ccc(C(=O)N(CCCN)[C@@H](c2nc3cc(Cl)ccc3c(=O)n2Cc2ccccc2)C(C)C)cc1 [ispinesib]
# In short: as §1
# bafetinib = compound: Cc1ccc(NC(=O)c2ccc(CN3CC[C@H](N(C)C)C3)c(C(F)(F)F)c2)cc1Nc1nccc(-c2cncnc2)n1 [bafetinib]
# In short: as §1
# [5] = compound: Cc1cccc(CC(=O)N2CCc3c2ccc(-c2cn(C)c4ncnc(N)c24)c3F)n1
# In short: as §1
# nilotinib = compound: Cc1cn(-c2cc(NC(=O)c3ccc(C)c(Nc4nccc(-c5cccnc5)n4)c3)cc(C(F)(F)F)c2)cn1 [nilotinib]
# In short: as §1
# [6] = compound: Cc1nc(Nc2n[nH]c3c2CN(C(=O)N[C@H](CN(C)C)c2ccccc2)C3(C)C)c2sccc2n1
# In short: as §1
# dasatinib = compound: Cc1nc(Nc2ncc(C(=O)Nc3c(C)cccc3Cl)s2)cc(N2CCN(CCO)CC2)n1 [dasatinib]
# In short: as §1
# [7] = compound: Cc1ncc(-c2ccnc(Nc3ccc(S(C)(=O)=O)cc3)n2)n1C(C)C
# In short: as §1
# [8] = compound: Cn1cc(-c2ccc3c(c2)CCN3C(=O)Cc2cccc(C(F)(F)F)c2)c2c(N)ncnc21
# In short: as §1
# [9] = compound: Cn1cc(-c2ccc3nnc(C(F)(F)c4ccc5ncccc5c4)n3n2)cn1
# In short: as §1
# tipifarnib = compound: Cn1cncc1[C@@](N)(c1ccc(Cl)cc1)c1ccc2c(c1)c(-c1cccc(Cl)c1)cc(=O)n2C [tipifarnib]
# In short: as §1
# mubritinib = compound: FC(F)(F)c1ccc(/C=C/c2nc(COc3ccc(CCCCn4ccnn4)cc3)co2)cc1 [mubritinib]
# In short: as §1
# Sequence of UniProt Q15904 (Q15904 whole entry, looked up): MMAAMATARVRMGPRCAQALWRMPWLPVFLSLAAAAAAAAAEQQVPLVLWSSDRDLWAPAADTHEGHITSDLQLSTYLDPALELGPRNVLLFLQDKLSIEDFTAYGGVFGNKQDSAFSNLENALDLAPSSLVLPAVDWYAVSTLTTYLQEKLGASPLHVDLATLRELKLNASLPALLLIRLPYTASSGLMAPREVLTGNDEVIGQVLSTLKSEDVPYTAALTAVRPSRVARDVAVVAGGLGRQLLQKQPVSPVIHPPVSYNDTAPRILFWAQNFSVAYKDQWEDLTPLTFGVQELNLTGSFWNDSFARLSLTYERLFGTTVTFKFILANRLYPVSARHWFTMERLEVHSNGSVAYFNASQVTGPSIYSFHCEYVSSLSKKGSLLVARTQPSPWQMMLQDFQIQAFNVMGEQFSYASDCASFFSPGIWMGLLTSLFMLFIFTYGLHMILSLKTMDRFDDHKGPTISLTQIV
# Sequence of UniProt Q9NP58 (Q9NP58 whole entry, looked up): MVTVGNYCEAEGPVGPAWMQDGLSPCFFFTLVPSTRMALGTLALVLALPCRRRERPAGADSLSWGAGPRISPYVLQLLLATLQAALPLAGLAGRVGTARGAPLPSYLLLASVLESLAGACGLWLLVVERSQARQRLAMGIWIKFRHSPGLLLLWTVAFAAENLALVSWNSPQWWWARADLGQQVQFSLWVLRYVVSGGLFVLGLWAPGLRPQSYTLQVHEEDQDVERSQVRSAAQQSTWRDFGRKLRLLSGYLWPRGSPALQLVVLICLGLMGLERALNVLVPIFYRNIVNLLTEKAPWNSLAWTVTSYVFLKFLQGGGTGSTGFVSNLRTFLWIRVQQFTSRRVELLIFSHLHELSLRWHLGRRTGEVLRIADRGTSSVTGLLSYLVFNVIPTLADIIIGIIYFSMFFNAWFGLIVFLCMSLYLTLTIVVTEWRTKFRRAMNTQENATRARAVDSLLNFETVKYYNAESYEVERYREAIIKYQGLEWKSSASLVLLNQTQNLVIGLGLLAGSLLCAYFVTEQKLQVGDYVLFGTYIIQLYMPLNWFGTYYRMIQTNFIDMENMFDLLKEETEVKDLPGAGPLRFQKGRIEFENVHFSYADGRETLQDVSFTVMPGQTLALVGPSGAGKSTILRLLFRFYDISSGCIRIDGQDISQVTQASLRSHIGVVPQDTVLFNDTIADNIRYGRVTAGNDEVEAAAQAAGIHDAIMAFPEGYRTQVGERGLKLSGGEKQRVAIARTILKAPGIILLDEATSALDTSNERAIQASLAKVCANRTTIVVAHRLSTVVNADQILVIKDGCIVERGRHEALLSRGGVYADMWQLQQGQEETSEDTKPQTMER
# Sequence of UniProt Q9Y6D6 (Q9Y6D6 whole entry, looked up): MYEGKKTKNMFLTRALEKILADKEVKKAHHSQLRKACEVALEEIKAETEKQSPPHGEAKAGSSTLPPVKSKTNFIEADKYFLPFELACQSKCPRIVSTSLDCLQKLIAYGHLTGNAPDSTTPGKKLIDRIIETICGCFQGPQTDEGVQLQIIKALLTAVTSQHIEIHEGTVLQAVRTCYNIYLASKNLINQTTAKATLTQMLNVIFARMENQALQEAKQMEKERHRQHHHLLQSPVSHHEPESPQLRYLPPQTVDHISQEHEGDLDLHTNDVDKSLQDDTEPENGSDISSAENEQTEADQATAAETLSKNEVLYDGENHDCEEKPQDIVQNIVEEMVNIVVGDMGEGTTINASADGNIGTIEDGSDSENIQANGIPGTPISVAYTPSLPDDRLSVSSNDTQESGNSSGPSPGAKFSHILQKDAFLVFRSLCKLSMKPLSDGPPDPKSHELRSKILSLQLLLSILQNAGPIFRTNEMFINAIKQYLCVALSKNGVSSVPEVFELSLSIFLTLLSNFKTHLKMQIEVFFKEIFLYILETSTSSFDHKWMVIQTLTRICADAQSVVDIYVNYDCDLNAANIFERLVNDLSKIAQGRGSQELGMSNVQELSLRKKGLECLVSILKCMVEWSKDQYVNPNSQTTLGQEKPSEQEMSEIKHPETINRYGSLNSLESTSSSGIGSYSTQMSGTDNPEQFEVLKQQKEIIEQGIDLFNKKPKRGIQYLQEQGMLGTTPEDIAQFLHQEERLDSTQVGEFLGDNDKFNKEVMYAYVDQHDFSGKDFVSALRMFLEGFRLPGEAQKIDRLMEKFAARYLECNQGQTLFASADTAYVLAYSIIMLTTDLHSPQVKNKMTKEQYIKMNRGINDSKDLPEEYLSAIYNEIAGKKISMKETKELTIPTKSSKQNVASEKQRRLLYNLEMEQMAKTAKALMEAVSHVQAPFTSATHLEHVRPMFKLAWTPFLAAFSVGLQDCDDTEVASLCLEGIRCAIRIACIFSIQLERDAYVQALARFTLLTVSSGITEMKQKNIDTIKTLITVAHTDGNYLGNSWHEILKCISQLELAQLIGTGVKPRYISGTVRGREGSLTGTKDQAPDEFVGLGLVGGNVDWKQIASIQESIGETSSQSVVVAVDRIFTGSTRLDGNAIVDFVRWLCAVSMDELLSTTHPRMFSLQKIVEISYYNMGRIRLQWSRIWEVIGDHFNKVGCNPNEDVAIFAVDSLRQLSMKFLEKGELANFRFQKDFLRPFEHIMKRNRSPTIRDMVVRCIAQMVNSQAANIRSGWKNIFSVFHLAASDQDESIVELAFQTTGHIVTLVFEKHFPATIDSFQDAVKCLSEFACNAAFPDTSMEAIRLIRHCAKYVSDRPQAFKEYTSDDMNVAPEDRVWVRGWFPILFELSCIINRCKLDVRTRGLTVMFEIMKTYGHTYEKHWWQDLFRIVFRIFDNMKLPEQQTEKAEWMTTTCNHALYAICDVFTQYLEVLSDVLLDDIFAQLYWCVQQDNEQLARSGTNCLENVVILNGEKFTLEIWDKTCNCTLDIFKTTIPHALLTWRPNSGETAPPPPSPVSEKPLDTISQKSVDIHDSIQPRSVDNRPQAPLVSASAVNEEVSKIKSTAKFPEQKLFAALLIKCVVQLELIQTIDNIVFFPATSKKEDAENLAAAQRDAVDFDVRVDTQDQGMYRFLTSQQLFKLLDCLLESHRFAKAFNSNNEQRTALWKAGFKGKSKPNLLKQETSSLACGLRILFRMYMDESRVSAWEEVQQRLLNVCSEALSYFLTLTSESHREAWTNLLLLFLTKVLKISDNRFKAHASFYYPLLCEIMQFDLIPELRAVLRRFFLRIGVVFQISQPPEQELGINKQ
# Sequence of UniProt P05091 (P05091 whole entry, looked up): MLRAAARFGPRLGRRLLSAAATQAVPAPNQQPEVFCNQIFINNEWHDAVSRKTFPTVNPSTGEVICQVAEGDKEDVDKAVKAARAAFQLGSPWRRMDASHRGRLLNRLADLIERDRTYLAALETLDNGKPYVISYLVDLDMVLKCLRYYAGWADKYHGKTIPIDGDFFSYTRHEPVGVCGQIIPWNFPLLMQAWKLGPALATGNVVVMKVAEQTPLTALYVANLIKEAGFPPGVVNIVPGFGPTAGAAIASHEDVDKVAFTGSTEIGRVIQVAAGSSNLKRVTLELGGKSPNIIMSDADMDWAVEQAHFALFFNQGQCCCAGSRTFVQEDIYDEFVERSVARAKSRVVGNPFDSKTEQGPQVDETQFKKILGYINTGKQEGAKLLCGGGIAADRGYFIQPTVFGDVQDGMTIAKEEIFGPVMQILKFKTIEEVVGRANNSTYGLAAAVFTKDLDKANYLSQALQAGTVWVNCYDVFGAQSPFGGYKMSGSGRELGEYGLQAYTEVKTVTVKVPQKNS
# Sequence of UniProt Q13444 (Q13444 whole entry, looked up): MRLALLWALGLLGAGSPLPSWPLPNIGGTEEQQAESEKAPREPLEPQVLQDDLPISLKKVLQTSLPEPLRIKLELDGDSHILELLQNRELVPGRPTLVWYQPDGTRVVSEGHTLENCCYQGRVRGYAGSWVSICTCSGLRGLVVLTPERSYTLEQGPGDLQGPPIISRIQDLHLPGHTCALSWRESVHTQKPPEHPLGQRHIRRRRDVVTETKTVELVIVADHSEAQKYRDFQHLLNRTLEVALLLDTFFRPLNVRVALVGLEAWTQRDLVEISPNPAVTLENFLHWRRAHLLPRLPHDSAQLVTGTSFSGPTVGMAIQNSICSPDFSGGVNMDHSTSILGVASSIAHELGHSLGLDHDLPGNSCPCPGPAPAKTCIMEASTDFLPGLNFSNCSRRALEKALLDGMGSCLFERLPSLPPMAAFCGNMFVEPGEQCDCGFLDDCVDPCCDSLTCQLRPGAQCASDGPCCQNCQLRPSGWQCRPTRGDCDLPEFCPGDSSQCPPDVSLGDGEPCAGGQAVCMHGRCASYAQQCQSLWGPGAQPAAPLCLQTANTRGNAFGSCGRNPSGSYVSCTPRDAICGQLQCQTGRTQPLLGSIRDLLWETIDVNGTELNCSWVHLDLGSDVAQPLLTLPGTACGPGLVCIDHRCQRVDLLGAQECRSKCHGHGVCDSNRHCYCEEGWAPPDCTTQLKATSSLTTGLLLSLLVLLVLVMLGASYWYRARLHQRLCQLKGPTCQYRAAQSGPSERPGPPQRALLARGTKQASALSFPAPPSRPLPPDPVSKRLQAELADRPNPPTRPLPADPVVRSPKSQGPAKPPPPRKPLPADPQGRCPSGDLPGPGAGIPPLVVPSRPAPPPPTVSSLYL
# Sequence of UniProt P49189 (P49189 whole entry, looked up): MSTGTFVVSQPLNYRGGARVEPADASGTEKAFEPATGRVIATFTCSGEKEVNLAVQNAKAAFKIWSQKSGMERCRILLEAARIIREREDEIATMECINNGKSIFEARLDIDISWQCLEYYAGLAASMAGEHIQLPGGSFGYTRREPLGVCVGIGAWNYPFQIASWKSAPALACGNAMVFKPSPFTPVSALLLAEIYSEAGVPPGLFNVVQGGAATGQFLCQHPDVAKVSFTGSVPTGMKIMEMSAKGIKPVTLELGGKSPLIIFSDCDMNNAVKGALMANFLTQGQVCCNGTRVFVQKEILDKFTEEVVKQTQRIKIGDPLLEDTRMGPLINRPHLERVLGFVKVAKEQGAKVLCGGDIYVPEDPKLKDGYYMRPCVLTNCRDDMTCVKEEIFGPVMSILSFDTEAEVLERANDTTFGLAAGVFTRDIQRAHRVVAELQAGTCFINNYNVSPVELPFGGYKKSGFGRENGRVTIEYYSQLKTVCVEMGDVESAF
Target,log2 fold change [1],log2 fold change (crizotinib),log2 fold change [2],log2 fold change [3],log2 fold change (duvelisib),log2 fold change (gandotinib),log2 fold change (tozasertib),log2 fold change [4],log2 fold change (doramapimod),log2 fold change (ispinesib),log2 fold change (bafetinib),log2 fold change [5],log2 fold change (nilotinib),log2 fold change [6],log2 fold change (dasatinib),log2 fold change [7],log2 fold change [8],log2 fold change [9],log2 fold change (tipifarnib),log2 fold change (mubritinib)
ADH5 (UniProt P11766),-0.021,0.033,0.032,-0.033,-0.002,-0.014,-0.003,-0.031,-0.033,-0.003,-0.009,0.006,-0.013,0.023,0.036,0.013,0.021,-0.006,-0.029,0.028
ADAM15 (UniProt Q13444),0,0.097,0.015,-0.047,0.119,-0.047,-0.067,-0.047,0.033,-0.119,0.067,0.003,-0.11,-0.043,-0.009,0.079,-0.355 (active),0.018,-0.053,–
ARFGEF1 (UniProt Q9Y6D6),0.03,-0.135,0.022,0.052,0.021,-0.014,0.049,0.004,0.067,-0.024,0.052,0.006,-0.024,0.014,-0.026,0.008,0.005,0.047,0.009,-0.021
ADD2 (UniProt P35612),0.021,-0.005,0.022,-0.052,0.017,-0.042,-0.057,-0.029,0.016,0.088,0.012,0.011,0.022,-0.026,-0.033,-0.048,0.029,0.001,0.035,0.011
BYSL (UniProt Q13895),-0.003,-0.049,0,0.05,-0.041,-0.012,0.1,0.135,0.037,-0.094,0.118,0.034,-0.131,0.163,-0.082,0.064,-0.05,-0.003,-0.063,0.062
ARMC8 (UniProt Q8IUR7),0.005,0.013,0.005,-0.015,0.07,-0.045,0.063,0.165,0.014,0.051,0.021,-0.026,-0.036,0.038,-0.082,-0.008,-0.019,-0.112,0.007,-0.053
ABCB6 (UniProt Q9NP58),0.03,-0.457 (active),0.093,-0.057,0.015,-0.031,-0.017,-0.028,0.049,-0.207,-0.035,0.014,0.022,0.032,-0.001,0.024,0,-0.025,0.005,0.001
AKR1C3 (UniProt P42330),-0.101,0.028,-0.009,-0.035,0.23,0.005,-0.059,0.078,-0.012,0.371,0.018,-0.03,0.025,0.004,-0.038,0.078,0.068,0.557 (active),0.862 (active),-0.147
ALDH1B1 (UniProt P30837),0.054,-0.067,0.12,-0.068,0.021,-0.025,-0.011,0.008,-0.006,0.019,0.03,-0.018,0.003,0.014,-0.113,0.131,0.022,0.034,-0.018,0.059
ACACB (UniProt O00763),0.078,-0.152,-0.13,0.341,-0.113,0.041,-0.013,0.289,0.168,-0.188,0.145,-0.021,-0.109,-0.251,-0.03,-0.026,-0.09,-0.059,-0.14,-0.147
BRD8 (UniProt Q9H0E9),0,-0.021,0.018,0.06,-0.009,-0.013,0.046,-0.054,0.023,-0.022,-0.032,-0.072,-0.01,-0.055,0.057,-0.019,0.018,-0.028,0.054,0.011
ALDH2 (UniProt P05091),-0.047,-0.044,0.051,-0.038,0.056,-0.088,-0.039,0.022,0.033,-0.023,0.009,-0.02,0.006,-0.016,-0.034,0.019,0.072,0.059,-0.005,0.07
ATP6AP1 (UniProt Q15904),-0.006,-0.134,-0.161,0.146,-0.056,-0.03,0.028,0.055,0.045,-0.317 (active),-0.052,0.025,0.024,-0.041,0.016,-0.041,-0.081,-0.064,0.011,-0.051
ALDH9A1 isoform 3 (UniProt P49189),-0.002,-0.002,0.027,-0.042,0.015,0.063,-0.024,-0.002,-0.004,0.006,-0.003,0.001,0.012,-0.019,0.025,-0.018,0.041,0.001,-0.002,-0.005
B4GALNT1 (UniProt Q00973),0.198,0.014,-0.003,-0.019,0.06,-0.077,-0.003,0.12,0.065,-0.077,0.141,-0.042,0.083,0.012,0.076,-0.125,-0.128,0.036,0.025,0.015
ATP13A2 (UniProt Q9NQ11),-0.012,-0.214,0.031,0.008,0.105,0.01,-0.006,0.018,0.025,-0.363 (active),-0.002,0.001,0.01,0.014,-0.007,0.018,0.045,0.069,0.06,0.108
